This is a sample that favours compounds with a hit; in the whole collection about 4% have one here.
UGM FP inh – blocks M. tuberculosis UGM enzyme. hit rate 0.06% among 320,000. AID 504406. inhibition, % at 10 µM. P9WIQ1. purified UGM, fluorescence polarization probe displacement; in the data active means inhibition above about 10%, passing the limit was not always enough; inconclusive means no clear call, values can overlap the other calls
Rv3671c inh – Rv3671c (M. tuberculosis) protease inhibition. P9WHR9. inhibition, % at 5.96 µM. hit rate 0.048% among 320,000. AID 2606; in the data active means inhibition above about 38%;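 further: extracellular domain of Rv3671c used as enzyme; 0% = enzyme with DMSO and 100% = no enzyme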
Target sequence (P9WHR9 whole entry, looked up, the tested form may be a part): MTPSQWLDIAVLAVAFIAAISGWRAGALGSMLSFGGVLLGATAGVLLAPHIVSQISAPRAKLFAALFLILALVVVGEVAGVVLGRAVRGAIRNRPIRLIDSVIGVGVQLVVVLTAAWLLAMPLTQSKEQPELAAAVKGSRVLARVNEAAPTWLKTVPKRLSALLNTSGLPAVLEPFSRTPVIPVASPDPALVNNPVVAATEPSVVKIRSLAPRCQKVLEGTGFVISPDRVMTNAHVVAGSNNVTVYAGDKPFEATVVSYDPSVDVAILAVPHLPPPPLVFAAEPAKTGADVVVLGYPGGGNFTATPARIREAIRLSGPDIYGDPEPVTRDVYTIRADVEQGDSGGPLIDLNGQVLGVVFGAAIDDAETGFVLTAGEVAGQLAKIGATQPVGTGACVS
Mtb FBA inh – inhibitors of M. tuberculosis fructose-bisphosphate aldolase; hit rate 2.3% among 360,000; inhibition, % at 1 µM; P9WQA3; purified M. tuberculosis FBA, fluorescence read-out; in the data active means inhibition above about 27%;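 further: 0% = vehicle and 100% = reference inhibitor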
RecA intein inh – inhibitors of M. tuberculosis RecA intein splicing; cell-free RecA intein splicing, fluorescence; hit rate 0.75% among 290,000; inhibition, % (concentration not given with the values); in the data active means inhibition above about 30%; inconclusive means no clear call, values can overlap the other calls;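 further: 0% = vehicle wells and 100% = reference inhibitor control wells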
Mtb betalactam – beta-lactam sensitization of Mtb H37Rv; M. tuberculosis H37Rv growth with meropenem, percent inhibition; inhibition, % at 25 µM; hit rate 0.27% among 330,000; AID 434955; call rule not given here;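 further: growth measured after seven days incubation then overnight dye step; 0% = bacteria only wells and 100% = bacteria with antibiotic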
GDH-TPI inh – inhibits GDH-TPI coupling enzymes, artifact for Mtb FBA screen | inhibition, % at 4.8 µM | GDH-TPI coupled enzyme counterscreen, NADH absorbance | hit rate 1.2% among 360,000; in the data active means inhibition above about 30%;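 further: 0% = DMSO wells and 100% = wells lacking the enzyme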
Starred values were filed as active, the others as inactive; i = inactive; ? = inconclusive; nt = no result given; + = active, no number.

SMILES | UGM FP inh | Rv3671c inh | Mtb FBA inh | RecA intein inh | Mtb betalactam | GDH-TPI inh
COCCCNC(=O)c1c(N)n(/N=C/c2cccs2)c2nc3ccccc3nc12 | -2 | -3 | -1 | -45 | 27 | 0
CN(C)S(=O)(=O)c1cccc(NC(=O)COC(=O)c2cc(-c3cccc(Br)c3)nc3ccccc23)c1 | -2 | -85 | -3 | 2 | 13 | 32*
CSc1nnc(-c2cc3c(s2)-c2ccccc2CC3)o1 | -2 | -6 | + | -3 | 94 | 17
O=[N+]([O-])c1ccccc1NS(=O)(=O)c1ccccc1 | nt | nt | 0 | nt | nt | 4
CCC(C)[C@H](NC(=O)[C@@H]1Cc2ccccc2CN1)C(=O)Nc1ccc2c(c1)OCO2 (stereo partly specified) | -2 | -8 | -2 | 4 | -2 | 3
O=C(Cc1cccc(NC(=O)C2CCCN(C(=O)C3CCCCC3)C2)c1)Nc1cccc(C(=O)N2CCCC2)c1 (stereo unspecified) | 1 | -6 | 0 | nt | 2 | 9
COc1ccc(C(=O)COC(=O)c2ccc3c(c2)OCO3)c(OC)c1 | -1 | 0 | 4 | nt | 5 | 7
CCCN(CC(=O)Nc1cc(Cl)ccc1Cl)C(=O)c1ccc2n[nH]nc2c1 | -1 | -8 | -1 | nt | 2 | 6
CC(C)CCNC(=O)c1cc2c(=O)n3ccccc3nc2s1 | 0 | -13 | 121* | -149 | 0 | 26
CC(C)N(C(=O)Cn1cc(S(=O)(=O)CC(=O)NC2CCCCC2)c2ccccc21)C(C)C | 1 | 2 | 0 | 1 | 3 | -8
Nc1ccc(-c2nc3c(Cl)c(N)ccc3[nH]2)cc1 | 1 | -5 | + | -2 | ? | 38*
N#Cc1nc(COc2ccccc2Cl)oc1NCc1ccco1 | 1 | 4 | -2 | 1 | 8 | -2
CN(C)Cc1c(O)ccc2cc(-c3nc4ccccc4n3C)c(=O)oc12 | 3 | -7 | + | i | 0 | -7
COc1ccc(NC(=O)c2cc(-c3cc(Cl)ccc3C)n[nH]2)c(OC)c1 | nt | nt | 0 | nt | nt | 2
O=C(Nc1nc2ccc(S(=O)(=O)N3CCCCC3)cc2s1)c1cccnc1 | -3 | -17 | 3 | -4 | -6 | 40*
CCn1c(=O)c2ccccc2n(Cc2ccccc2C)c1=O | -2 | 4 | 4 | 2 | -2 | 6
Cc1c(/C=N/Nc2ccc(F)cc2)c(O)n(C)c(=O)c1C#N | 0 | -2 | -6 | -4 | 85 | 33*
COc1cccc(-n2sc3c(c2=S)-c2cc(OC)ccc2NC3(C)C)c1 | 1 | 0 | 1 | -6 | -1 | 7
CC(C)CN(C(=O)COC(=O)c1ccc2c(c1)OCO2)c1c(N)n(Cc2ccccc2)c(=O)[nH]c1=O | 3 | -1 | 0 | nt | 2 | 4
Fc1ccc(Nc2c(-c3ccco3)nc3ccccn23)cc1 | nt | 9 | 133* | -1 | 51 | 4
O=C(c1ccco1)N1CCN(Cc2nnc(-c3cccc(Cl)c3)o2)CC1 | -1 | 5 | 2 | nt | -4 | -2
CC1Oc2cc3c(-c4c(O)cc(O)c5c(O)c6c(cc45)OC(C)C(C)C6=O)c(O)cc(O)c3c(O)c2C(=O)C1C (stereo unspecified) | 1 | 40* | -2 | 87* | 6 | 27
Cc1cccc(C2=NN(c3ccccc3)[C@@H](C(=O)N3CCOC3=O)[C@@H]2c2ccccc2)c1 | nt | nt | 9 | nt | nt | 11
COc1ccc(/C=N\n2nnc3ccccc32)cc1 | 0 | -7 | 8 | 0 | -3 | 51*
Cc1cc(C)c(C)c(S(=O)(=O)N2CCC(C(=O)NC3=NCCS3)CC2)c1C | nt | 8 | 0 | nt | -2 | 3
SMILES | UGM FP inh | Rv3671c inh | Mtb FBA inh | RecA intein inh | Mtb betalactam | GDH-TPI inh
Nc1ccc2nc(-c3cc(Cl)c(N)c(Cl)c3)[nH]c2c1 | -1 | 15 | 25 | -7 | -4 | 35*
CCOC(=O)[C@@H]1[C@H]2COc3ccccc3[C@H]2N2C(=O)N(c3ccc(C(F)(F)F)cc3)C(=O)[C@]12C | -3 | -14 | -3 | 3 | 92 | -5
O=C(N=C1SC2CS(=O)(=O)CC2N1Cc1ccccc1Cl)C1CC1 (stereo unspecified) | 0 | -5 | -2 | -1 | -3 | 4
Cc1ccc(C(=O)N/N=C\C=C\c2ccc(Br)cc2)cn1 | 0 | -18 | -3 | -2 | 10 | 35*
O=C(COc1cccc(C(F)(F)F)c1)NNC(=O)c1ccc(=O)[nH]c1 | 0 | -1 | -1 | nt | -10 | 12
COc1ccc2cc(/C(C)=N/NC(=O)c3cc(C)oc3C)ccc2c1 | nt | nt | 198* | nt | nt | 9
Cc1ccccc1N1C(=O)c2cccc3cccc(c23)C1=O | 3 | -4 | 2 | 0 | -10 | 35*
NC(=O)c1cc(NC(=O)CCNS(=O)(=O)c2cccc(C(F)(F)F)c2)cc(C(N)=O)c1 | -1 | 2 | 1 | 0 | 0 | -6
N=c1c(S(=O)(=O)c2ccc(Br)cc2)cc2c(=O)n3ccccc3nc2n1Cc1ccccc1 | 2 | -3 | 1 | 3 | 1 | 6

Bioassay records: PubChem, several laboratories
